DAX1 inh-1 – inhibits human nuclear receptor DAX1; P51843; HEK293 Gal4-DAX1 luciferase reporter, luminescence; inhibition, % at 6.75 µM; 340,000 tested, 0.99% active; AID 504766;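 active = inhibition above the mean over all tested compounds plus 3 SD, cut at about 4.2% in these data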;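 also: 0% = DAX1-transfected cells with DMSO and 100% = empty-vector control cells with DMSO; inhibition shows as a rise in luminescence from relieved DAX1 repression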
Target sequence (P51843 207-470 limits assumed): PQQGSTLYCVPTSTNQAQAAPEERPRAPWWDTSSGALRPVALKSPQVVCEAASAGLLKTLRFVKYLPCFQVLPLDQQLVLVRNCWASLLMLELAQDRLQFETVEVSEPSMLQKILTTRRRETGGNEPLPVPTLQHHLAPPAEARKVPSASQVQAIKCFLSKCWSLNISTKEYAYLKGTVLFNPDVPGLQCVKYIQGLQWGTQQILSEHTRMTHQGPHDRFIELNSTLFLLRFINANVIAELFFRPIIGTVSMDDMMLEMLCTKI
ssDAF-12 act – activators of S. stercoralis DAF-12 nuclear receptor | activation, % at 6.8 µM | HEK293 ssDAF-12/GRIP1 lit1-tk-luc reporter, luminescence; % of 3 µM dafachronic acid response | 370,000 tested, 1% active;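 active = activation above the mean over all tested compounds plus 3 SD, cut at about 0.9% in these data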;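 also: 0% = DMSO-only wells and 100% = 3 µM delta7-dafachronic acid wells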
DAX1 inh-2 – inhibitors of DAX1 repression of SF-1 activated StAR promoter; HEK293T StAR-luciferase reporter, SF-1/DAX-1 repression relief; inhibition, % at 6.8 µM; 370,000 tested, 1.1% active; AID 652010;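 active = inhibition above the mean over all tested compounds plus 3 SD, cut at about 3.6% in these data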;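 also: 0% = DAX-1 cells with DMSO and 100% = cells lacking DAX-1 with DMSO; higher inhibition means more luminescence from relief of DAX-1 repression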
hgDAF-12 ag – hgDAF-12 agonism, primary luciferase screen; activation, % at 6.8 µM; HEK293 GAL4-hgDAF12 UAS-luciferase reporter, agonist luminescence; normalized to butyrate control; 370,000 tested, 1.8% active;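 active = activation above a cutoff set at the mean of all screened compounds plus 3 SD, cut at about 10% in these data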;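 also: 0% = DMSO wells and 100% = sodium butyrate wells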
hcDAF12 agonist – activates DAF-12 receptor from parasite H. contortus; HEK293 hcDAF-12 lit1-tk-luc reporter, luminescence; 0% DMSO, 100% Δ7-dafachronic acid; activation, % at 6.8 µM; 370,000 tested, 1.4% active; AID 652067;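 active = activation above the mean of all tested compounds plus 3 SD, cut at about 5.5% in these data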;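 also: 100% = response to 3 µM Δ7-dafachronic acid high control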
* marks the source's active call; other numbers are inactive results; nt = no result given. Shown are actives, neighbours in structure and some others; about 4.1% of the full set was active somewhere.

SMILES	DAX1 inh-1	ssDAF-12 act	DAX1 inh-2	hgDAF-12 ag	hcDAF12 agonist
CC(C)(C)c1ccc(OC(=O)N2CCOCC2)cc1	1	0	2	11*	4
CCN1C(=O)[C@H]2[C@@H](c3ccc(C(F)(F)F)cc3)N[C@]3(CCCN(Cc4ccccc4)C3=O)[C@H]2C1=O	1	-1	-1	3	0
COc1cc(/C=N/NC(=O)c2c(C)nc3ccc(Cl)cn23)cc(OC)c1OC	5.3*	-1	-1	-2	-1
CC(C)(C)c1ccc(/C=C/C(=O)N2CCOCC2)cc1	1	0	2	10	4
CCOC(=O)c1nc(-c2ccc(OC)c(OC)c2)cnc1C#N	6.9*	-1	1	-4	4
O=C1NC(=O)c2c(Br)c(Br)c(Br)c(Br)c21	1	1.0*	0	2	1
COc1ccc(-c2ccc(S(=O)(=O)N3CCCC3)cc2)cc1	5.2*	-1	-1	-1	-2
COc1ccc(S(=O)(=O)N2CCN(C(=O)C3CC3)CC2)cc1	4.2*	-1	0	3	0
COc1ccc(C2Nc3ccc4ccccc4c3-c3c2c(=O)oc2ccccc32)cc1 (centres undefined)	0	1.4*	0	1	4
O=C(CCS(=O)(=O)c1ccccc1)Nc1cccc(-c2nc3ccccc3s2)c1	0	-2	2	5	3
COc1cc(NS(=O)(=O)c2ccc3c(c2)C(C)(C)C(=O)N3C)cc(OC)c1	5.0*	-1	0	-3	-1
O=C1c2ccccc2CCc2ccccc21	0	-1	0	1	-1
COc1ccc(NC(=O)CCN2CCN(S(=O)(=O)c3ccc(Cl)cc3)CC2)cc1	-2	-2	-1	-2	-1
Nc1nonc1-n1nnc(C(=O)N/N=C/c2ccccc2F)c1CN1CCc2ccccc21	0	-1	0	0	5
N#Cc1ccsc1NC(=O)C1=COCCO1	0	-1	1	3	0
COC(=O)c1ccc(C2NC(C(=O)O)CS2)cc1 (centres undefined)	4.6*	-1	-1	4	0
CCOC(=O)CC1(O)CSc2nc(N)cc(=O)n21 (centres undefined)	nt	-1	0	4	0
CCOC(=O)/C=C/C(=O)N1CCc2ccccc21	-1	-1	-1	0	3
O=S1(=O)c2c(cccc2N2CCC[C@@H]2CO)O[C@H]2CCN1C2	nt	-1	1	2	-2
COc1ccc(NC(=O)CCN2CCN(S(=O)(=O)c3ccc(C(C)C)cc3)CC2)cc1	-2	1.2*	-1	-2	-3
O=C(NC1CCCC1)c1cc(-c2ccc(Cl)c(Cl)c2)on1	0	0	0	4	1
CC(=O)c1c(C)[nH]c(C(=O)Nc2ccc(Cl)c(S(=O)(=O)N(C)C)c2)c1C	10.0*	-1	2	6	2
O=C(COc1ccc(Br)cc1)NCc1cn2ccccc2n1	-1	0	0	5	-2
CC(=O)c1c(C)[nH]c(C(=O)Nc2ccc(Cl)cc2F)c1C	2	0	2	11*	2
C=CCNC(=O)CCC(=O)NNc1nc2ccccc2c2nc(-c3ccccc3)nn12	1	1	0	1	3
SMILES	DAX1 inh-1	ssDAF-12 act	DAX1 inh-2	hgDAF-12 ag	hcDAF12 agonist
CN1CCN(c2ccc(NC(=O)Cc3ccccc3)cc2)CC1	4	-1	1	6	-3
COc1ccc(OC)c(S(=O)(=O)N2CCC(C(=O)N3CCN(c4ccc(F)cc4)CC3)CC2)c1	-1	-2	-3	-3	-3
O=C(COc1cccc2ccccc12)NCc1cccnc1	0	-1	0	1	2
Clc1ccc(-c2nc3cc(CN4CCCCC4)ccc3o2)cc1	3	0	1	11*	3
CN(CC(=O)Nc1ccc(F)cc1)C(=O)c1ccc(-c2ccc(F)cc2)o1	-1	-1	-1	0	-1
Cc1ccc(Cn2ncc3c(NCCN(C)C)ncnc32)cc1	0	-1	0	-1	-2

From PubChem
